The campaign covered roughly 290,000 compounds. About 3,300 (1.1%) were called active. No stated cut-off is given here; in the data, active means binding response below about 67% or above about 130%; inconclusive means no clear call, values can overlap the other calls; inactive means in between. The entries come from a sample that favours actives as a whole.
Biological target: Mitogen-activated protein kinase kinase kinase 2 (Homo sapiens) (UniProt Q9Y2U5)
Experiment: modulators of MEK5 binding to wildtype MEKK2, primary screen, biochemical, multiplex bead flow cytometry, Alexa488-MEK5 (AID 1531)
Conditions: Alexa488-MEK5 binding to MEKK2 WT, at 10 µM, actives lie on both sides

Binding response (% of control), active:
COc1ccccc1NC(=S)N1CCN(c2ccc(F)cc2)CC1 16% [inhibitor], O=C(Nc1cccc(-c2cccc(Cl)c2)c1)C1CCN(C2CCC2)CC1 151%, COc1cc(-c2nnc(Cn3cc(C(F)(F)F)ccc3=O)o2)cc(OC)c1OC 3% [inhibitor], CC(=O)N(C)c1ccc(NC(=O)C(F)(F)F)cc1 -2% [inhibitor], COC(=O)c1c(NC(=O)COC(=O)[C@@H](NS(=O)(=O)c2ccccc2)C(C)C)sc2c1CCC2 1% [inhibitor], O=C(CN1C(=O)c2cccnc2Oc2ccc(Cl)cc21)Nc1ccc(F)cc1 50% [inhibitor], CC(=O)Nc1ccc(N2CCOCC2)c(C(=O)Nc2cccc(C)c2)c1 -1% [inhibitor], O=C1Nc2ccc(Br)cc2/C1=N/N=C/C1=C(N2CCOCC2)C(=C\c2ccccc2)/CC1 40% [inhibitor], CCCCn1c(SCC(=O)NCCc2ccc(OC)c(OC)c2)nc2c1c(=O)n(C)c(=O)n2C -4% [inhibitor], COc1ccccc1N1CCN(CCCCOc2ccc(F)cc2)CC1 135%, Cc1ccc(C)c(CN2CCC(CNC(=O)Nc3ccc(C)c(F)c3)CC2)c1 150%

Binding response (% of control), inactive:
CCN1C(=NCC(C)C)N[C@@H](CCc2ccccc2)[C@H](C(=O)NCC(C)C)[C@H]1C 103%, CCOC(=O)C1CCN(C(=O)COc2cccc3ccccc23)CC1 97%, C#CCOCCOCCOCCNc1nc(N2CCN(C(=O)C([C@@H](C)CC)n3cc(C(N)COC(=O)C(F)(F)F)nn3)CC2)nc(N2CCN(C(=O)[C@H](Cc3ccc(O)cc3)n3cc(C(N)[C@H](C)CC)nn3)CC2)n1 (stereo partly drawn) 120%, NS(=O)(=O)c1ccc(NC(=S)N2CCCC2)cc1 100%, COC(=O)CCCC1=CC2=CC(=O)C(C)(OC(=O)c3cccs3)C(=O)C2=CN1CC1CC1 (stereo not drawn) 87%, O=S(=O)(Cc1nnnn1-c1ccccc1)c1ccccc1 108%, CCCOc1ccc(C(=O)NCCc2ccccc2)cc1 94%, COc1ccc(N2CCN(C3CCCCC3NS(=O)(=O)c3ccccc3)CC2)cc1 (stereo not drawn) 105%, CCOC(=O)C1(Cc2ccccc2C(F)(F)F)CCN(C(=O)c2cc(C)n(C)n2)CC1 91%, COCCNC(=O)CSc1nc2sccc2c(=O)n1-c1ccccc1 101%, Cc1cccc2sc(N(CCCN(C)C)C(=O)CCS(=O)(=O)c3ccccc3)nc12 119%, CC(C)[C@H](NC(=O)N1CCn2c1nc1ccccc12)C(=O)NC1CC1 101%, Cc1nc2nc[nH]n2c(=O)c1C/C=C/c1ccccc1 83%, CCOC(=O)c1cc2c(ccn2C)n1CC(=O)N1CCC(C)CC1 110%, Cc1cccc(C)c1NC(=O)COC(=O)c1ccccc1O 97%, Cc1ccc(NC(=O)CN(C)CC(=O)Nc2cccc(F)c2)cc1[N+](=O)[O-] 97%, Cc1ccc(S(=O)(=O)N2CCN(C(=O)CSc3cc(C)ccc3C)CC2)c(C)c1 104%, COc1ccc(-c2[nH]ncc2CN(C)Cc2cccnc2)c(F)c1 102%, COc1ccc(NC(=O)CS(=O)(=O)c2ccccc2)cc1 109%, OC(COc1ccc(F)cc1Cl)CN1CCc2ccccc2C1 (stereo not drawn) 105%, Cc1ccc(OCc2nc3ccccc3n2C)cc1 103%, Cc1nc(-c2ccc(Cl)cc2)sc1C1(C)CC(c2ccc(Br)cc2)=NO1 (stereo not drawn) 95%, CC(=O)c1ccc(S(=O)(=O)N(C)CCCC(=O)N(C)Cc2ccccc2F)cc1 105%, CCC(=O)c1ccc(OCC(=O)Nc2ccc3nc(C)sc3c2)cc1 87%, CCOc1cc(/C=C/c2nc3ccccc3c(=O)[nH]2)cc(Br)c1OC 98%, Cc1cccc(OCC(=O)NCCCNC(=O)c2ccccn2)c1 98%, O=C(O)CSc1nnc(-c2ccc3c(c2)OCO3)n1-c1ccccc1 102%, C#CC(C)(C)NC(=O)CSc1nc2c(c(=O)n(C)c(=O)n2C)n1CCCC 106%, COc1ccc(NC2CCCN(C(=O)c3ccncc3)C2)cc1 (stereo not drawn) 97%, CCCNC(=O)c1ccc(Cl)c(Cl)c1 101%, CC1=C(N2CCN(c3ncccn3)CC2)CCC1=O 111%, S=C(NCCCc1ccccc1)Nc1ccc(Br)cc1 100%, Cc1ccc(C23CC4CC(CC(C(=O)NCC(=O)O)(C4)C2)C3)cc1 105%, O=C(Nc1cnn(Cc2ccc(Cl)cc2)c1)C1CCCC1 110%, CCCc1cc(=O)[nH]c(SCC(=O)N2C(C)CCCC2C)n1 (stereo not drawn) 113%, CC/S(CC1CC1(Cl)Cl)=N\S(=O)(=O)c1ccc(C)cc1 (stereo not drawn) 96%, CCN1/C(=C/C(=S)Nc2ccccc2)Sc2ccccc21 87%, CCOc1ccc(CC(=O)NC2CCN(Cc3ccccc3)CC2)cc1 108%, CCOC(=O)C[C@H]1c2ccc(C(F)(F)F)cc2S(=O)(=O)N1c1ccccc1 98%, CN1CCC(=O)N([C@H](CO)Cc2ccccc2)CC1 97%, C=CCOC(=O)C1=C[C@H](c2ccc(Br)cc2)C[C@H](OCCCCO)O1 95%, NS(=O)(=O)c1ccc(-c2ccc(/C=C3\SC(=O)NC3=O)o2)cc1 102%, CCOc1ccccc1N1C(=O)CC(Sc2nccc(C)n2)C1=O (stereo not drawn) 105%, CCn1ccnc1CN(C)C(=O)c1ccc2nc(Cc3ccc(OC)cc3)oc2c1 103%, COc1cccc(NC(=O)NCc2ccc(F)cc2)c1 98%, O=C(c1ccc(F)cc1)n1c(=S)nc2ccccn21 80%, Cc1cc(Br)ccc1NC(=S)NC1CCCC1 94%
